# Laboratory results reported in PubChem BioAssay (Tox21).
# Inconclusive results are not listed. Entries that show only a call come without a potency. A number with no mark means an inactive call. Calls of active or inactive are those of the source. The call rests on the fitted dose curve; in most records, active means well fitted cell-killing curve with a large enough effect in the repeat runs; inconclusive means weak or mixed curves, or effect the other way; inactive means flat fitted curve, though single readings scatter.
# Experiments:
# [1] = cAMP Responsive Elements (CRE) small molecule antagonists, cell-based qHTS assay: qHTS cell viability counter screen (AID 2060913); further: nearly all actives have a fitted effect of over 40% in size
# In short: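 Viability of NKH477-stimulated (0.25 uM final) CRE-bla HEK293T cells is measured by CellTiter-Glo luminescence following 3 hrs compound exposure at 37 C.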
# [2] = cAMP Responsive Elements (CRE) small molecule agonists, cell-based qHTS assay: qHTS cell viability counter screen (AID 2060914);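 further: viability read after 3 h of compound exposure; nearly all actives have a fitted effect of over 50% in size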
# In short: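 HEK 293T CRE-bla; DMEM + 10% dialyzed FBS, 25 mM HEPES; 18 h pre-incubation; compound 3 h, 37 °C/5% CO2; CellTiter-Glo added after reporter read; luminescence after 30 min RT.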
SMILES,Potency [1],Potency [2],"viability change, negative = cytotoxic [1]","activity change, negative = cytotoxicity [2]"
C[C@H]1c2cccc(O)c2C(O)=C2C(=O)[C@]3(O)C(O)=C(C(N)=O)C(=O)[C@@H](N(C)C)[C@@H]3[C@@H](O)[C@@H]21,inactive,inactive,,
CCCOc1ccc2nc(NC(=O)OC)[nH]c2c1,inactive,inactive,,
O=C[C@H](O)[C@H](O)[C@H](O)CO,inactive,inactive,,
c1cnc2cc3c(cc2n1)C1CNCC3C1,inactive,inactive,,
CCCCCCCCCCOc1cc2c(=O)c(C(=O)OCC)c[nH]c2cc1OCC,,,-0.799% [at 8.39 µM],-0.252% [at 8.39 µM]
CCCOC(C)=O,inactive,inactive,,
CCCc1ccc(OC)cc1,inactive,inactive,,
BrC1CCC(Br)C(Br)CCC(Br)C(Br)CCC1Br (configuration not stated),inactive,inactive,,
OCC1CCC(CO)CC1 (configuration not stated),inactive,inactive,,
O=C(O)c1ccccc1NCCc1ccccc1,inactive,inactive,,
CCCC(=O)OCCC(C)CCC=C(C)C (configuration not stated),inactive,inactive,,
Cc1ccccc1C(OCCN(C)C)c1ccccc1 (configuration not stated),inactive,inactive,,
O=[N+]([O-])c1cccc(Cl)c1Cl,inactive,inactive,,
CC1CCCCC1,inactive,inactive,,
CCCCCNCCCCC,inactive,inactive,,
CCCCOC(=O)c1ccc(N)cc1,inactive,inactive,,
O=C(O)c1ccc(OCCN2CCCCC2)cc1,inactive,inactive,,
CCCCOC(=O)C(C)Oc1ccc(Oc2ccc(C(F)(F)F)cn2)cc1 (configuration not stated),inactive,inactive,,
CC(O)CN (configuration not stated),inactive,inactive,,
CC(C)c1cc(C(C)C)cc(C(C)C)c1,inactive,inactive,,
CC(=O)Nc1ccc(C)cc1,inactive,inactive,,
O=C(O)CC(O)C(=O)O (configuration not stated),inactive,inactive,,
C#CC(C)N(C)C(=O)Nc1ccc(Cl)cc1 (configuration not stated),inactive,inactive,,
CC(=O)Nc1ccc(C(=O)O)cc1,inactive,inactive,,
COc1ccc2[nH]cc(CCNC(C)=O)c2c1,inactive,inactive,,
CNC(=O)c1cc(Oc2ccc(NC(=O)Nc3ccc(Cl)c(C(F)(F)F)c3)cc2)ccn1,inactive,inactive,,

SMILES,Potency [1],Potency [2],"viability change, negative = cytotoxic [1]","activity change, negative = cytotoxicity [2]"
O=c1[nH]cnc2c1ncn2[C@@H]1O[C@H](CO)[C@@H](O)[C@H]1O,inactive,inactive,,
CCC(C)(C)C,inactive,inactive,,
CCCCOC(=O)c1ccccc1,inactive,inactive,,
CCOC(=O)c1ccc(NC(=O)CN2CCCCC2)cc1,inactive,inactive,,
NCCN1CCNCC1,inactive,inactive,,
C=C(C)[C@@H]1CC=C(C)CC1,inactive,inactive,,
NNc1nc(-c2ccc(N)cc2)cs1,inactive,inactive,,
CO[C@H]1C=CO[C@@]2(C)Oc3c(C)c(O)c4c(O)c(cc(O)c4c3C2=O)NC(=O)/C(C)=C\C=C/[C@H](C)[C@H](O)[C@@H](C)[C@@H](O)[C@@H](C)[C@H](OC(C)=O)[C@@H]1C,inactive,inactive,,
CC(=O)N(CC(O)CO)c1c(I)c(C(=O)NCC(O)CO)c(I)c(C(=O)NCC(O)CO)c1I (configuration not stated),inactive,inactive,,
CC1COC(=O)O1 (configuration not stated),inactive,inactive,,
CCN1CCCC1CN (configuration not stated),inactive,inactive,,
COc1cc(C(=O)N2CCOCC2)cc(OC)c1OC,inactive,inactive,,
CCCCCC(=O)OCCc1ccccc1,inactive,inactive,,
CCn1cc(C(=O)O)c(=O)c2cc(F)c(N3CCNCC3)cc21,inactive,inactive,,
O=c1c(O)c(-c2ccc(O)cc2)oc2cc(O)cc(O)c12,inactive,inactive,,
O=C(O)CO,inactive,inactive,,
CC1(O)CSC(C)(O)CS1 (configuration not stated),inactive,inactive,,
Cc1ccc(N)cc1[N+](=O)[O-],inactive,inactive,,
COc1cccc(Br)c1,inactive,inactive,,
CC(C)=CCC/C(C)=C/CC/C(C)=C/C(=O)OCC(=O)[C@@]1(O)CC[C@H]2[C@@H]3CCC4=CC(=O)C=C[C@]4(C)[C@H]3[C@@H](O)C[C@@]21C,inactive,inactive,,
CCO[Si](CC)(OCC)OCC,inactive,inactive,,
COCCC(=O)OC,inactive,inactive,,
NS(=O)(=O)c1cc2c(cc1Cl)NC(C1CC3C=CC1C3)NS2(=O)=O (configuration not stated),inactive,inactive,,
c1ccc(CCNc2nc(-c3ccccc3)cs2)cc1,inactive,inactive,,
CC(C)(C)c1nnc(NS(=O)(=O)c2ccc(N)cc2)s1,inactive,inactive,,
